# Data from PubChem BioAssay (NCATS).
# Inconclusive results are not listed. A call without a number means that no potency is given here. The source made the active and inactive calls. The call rests on the fitted dose curve; in most records, active means well fitted curve in the direction sought with a large enough effect; inconclusive means small, poorly fitted or top-dose-only effect, or another doubt; inactive means no such curve, though single readings can be large; an effect the other way counts as inactive or inconclusive.
# What was measured:
# [1] = Quantitative High-Throughput drug screen in 47 multiple myeloma cell lines against the NCATS MIPE library collection: RPMI8226_ATCC cell viability assay (AID 1919871); conditions: RPMI8226 myeloma viability, CellTiter-Glo ATP luminescence, 48 h; series mostly up to 45.8 µM; further: nearly all actives have a fitted effect of over 30% in size; further: potency means the concentration at half of the fitted maximal effect
# Summary of the method: (§1)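 Inhibition of viability over 48 h was scored by ATP content (CellTiter-Glo) in 500-cell wells. Zero and full viability were defined by media-only and DMSO-only wells.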
# [2] = Quantitative High-Throughput drug screen in 47 multiple myeloma cell lines against the NCATS MIPE library collection: KMS28BM_JCRB cell viability assay (AID 1919874); conditions: CellTiter-Glo ATP, 48 h; series mostly up to 45.8 µM; further: nearly all actives have a fitted effect of over 35% in size; further: potency means the concentration at half of the fitted maximal effect
# Summary of the method: as §1
# [3] = Quantitative High-Throughput drug screen in 47 multiple myeloma cell lines against the NCATS MIPE library collection: OPM2_DSMZ cell viability assay (AID 1919872); conditions: OPM2 myeloma viability, CellTiter-Glo ATP luminescence, 48 h; series mostly up to 45.8 µM; further: nearly all actives have a fitted effect of over 30% in size; further: potency means the concentration at half of the fitted maximal effect
# Summary of the method: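 CellTiter-Glo luminescence (ATP) after 48 h compound exposure, 37C/5% CO2; 500 cells/well; MIPE 4.0 approved/investigational drugs pinned in; DMSO = 100%, media only = 0% viability.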
# [4] = Quantitative High-Throughput drug screen in 47 multiple myeloma cell lines against the NCATS MIPE library collection: KMS11_JCRBsus cell viability assay (AID 1919873); conditions: KMS11 myeloma viability, CellTiter-Glo ATP luminescence, 48 h; series mostly up to 45.8 µM; further: nearly all actives have a fitted effect of over 50% in size; further: potency means the concentration at half of the fitted maximal effect
# Summary of the method: as §1
# [5] = biological target: Cytochrome P450 3A4 (Homo sapiens) (UniProt P08684); experiment: qHTS for inhibitors of CYP3A4 against the NCATS DSHEA and TCM libraries (AID 1919971); conditions: recombinant CYP3A4 enzyme activity, luminescence qHTS; series mostly up to 34.1 µM;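 further: inhibition lowers luminescence from luciferin made by CYP3A4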
# Sequence of Cytochrome P450 3A4 (Homo sapiens) (P08684 whole entry, looked up, canonical isoform): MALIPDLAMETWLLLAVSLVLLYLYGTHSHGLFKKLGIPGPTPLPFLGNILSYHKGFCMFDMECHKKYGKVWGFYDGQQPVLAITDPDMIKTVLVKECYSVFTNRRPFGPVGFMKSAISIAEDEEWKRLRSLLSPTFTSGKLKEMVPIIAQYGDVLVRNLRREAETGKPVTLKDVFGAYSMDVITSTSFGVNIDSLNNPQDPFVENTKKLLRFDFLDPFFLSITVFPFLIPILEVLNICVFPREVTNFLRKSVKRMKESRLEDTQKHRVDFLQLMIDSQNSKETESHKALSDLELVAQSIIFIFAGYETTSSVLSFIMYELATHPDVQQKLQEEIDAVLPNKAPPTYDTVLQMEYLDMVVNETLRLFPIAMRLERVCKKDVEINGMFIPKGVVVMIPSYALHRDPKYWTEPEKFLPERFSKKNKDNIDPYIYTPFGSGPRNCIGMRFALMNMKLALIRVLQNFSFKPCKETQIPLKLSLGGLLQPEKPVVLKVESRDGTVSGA
# Summary of the method: (§2)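 Read-out is luminescence after P450-Glo detection (30 min, RT). Before that: 15 min compound–enzyme preincubation, then 30-45 min reaction with 1x NADPH regeneration solution, substrate concentration isoform-specific.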
# [6] = biological target: Cytochrome P450 2C19 (Homo sapiens) (UniProt P33261); experiment: qHTS for inhibitors of CYP2C19 against the NCATS DSHEA and TCM libraries (AID 1919974); conditions: CYP2C19 enzyme inhibition, luminescence qHTS; series mostly up to 34.1 µM;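 further: luminescence from luciferin released by CYP2C19 oxidation of a pro-luciferin substrate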
# Sequence of Cytochrome P450 2C19 (Homo sapiens) (P33261 whole entry, looked up): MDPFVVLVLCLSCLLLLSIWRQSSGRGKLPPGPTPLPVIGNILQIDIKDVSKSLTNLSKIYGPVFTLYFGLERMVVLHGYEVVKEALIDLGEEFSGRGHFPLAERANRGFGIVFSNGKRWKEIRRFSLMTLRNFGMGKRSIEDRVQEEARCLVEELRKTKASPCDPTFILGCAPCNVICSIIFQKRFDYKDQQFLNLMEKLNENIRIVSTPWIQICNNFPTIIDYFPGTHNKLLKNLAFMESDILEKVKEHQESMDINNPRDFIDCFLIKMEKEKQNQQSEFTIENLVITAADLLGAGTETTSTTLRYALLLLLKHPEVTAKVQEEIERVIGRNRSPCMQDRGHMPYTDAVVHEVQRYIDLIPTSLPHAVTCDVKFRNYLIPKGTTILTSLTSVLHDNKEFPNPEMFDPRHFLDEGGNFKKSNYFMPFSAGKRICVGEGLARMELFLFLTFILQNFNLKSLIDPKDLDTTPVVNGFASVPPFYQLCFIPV
# Summary of the method: as §2
# [7] = KB-3-1 P-gp reporter qHTS against the NCATS DSHEA and TCM libraries (AID 1919975); conditions: KB-3-1 parental cells, CellTiter-Glo luminescence viability, 72 h; series mostly up to 26.1 µM
# Summary of the method: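 Parental KB-3-1 human cervical adenocarcinoma cells (500 cells/well, DMEM + 10% FBS) were treated with substances for ~72 h at 37C; viability was read by CellTiter-Glo luminescence.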
smiles,measurement,setting,value
NC(N)=NC(N)=NCCc1ccccc1,Potency,[1],20.9 µM (active)
same,Potency,[2],7.43 µM (active)
COc1cc2ncnc(Nc3cccc(Cl)c3)c2cc1OC,Potency,[3],inactive
same,Potency,[4],18.7 µM (active)
CCN[C@H]1C[C@H](C)S(=O)(=O)c2sc(S(N)(=O)=O)cc21,Potency,[3],inactive
same,Potency,[4],inactive
same,Potency,[2],inactive
C[C@@H](CN1CC(=O)NC(=O)C1)N1CC(=O)NC(=O)C1,Potency,[1],inactive
same,Potency,[3],inactive
same,Potency,[4],inactive
CCN1CCCC1CNC(=O)c1cc(S(N)(=O)=O)ccc1OC (stereo not drawn),Potency,[1],inactive
same,Potency,[3],inactive
same,Potency,[4],inactive
same,Potency,[2],inactive
O=C(O)c1cccnc1,Potency,[1],inactive
same,Potency,[3],inactive
same,outcome,[5],inactive
same,Potency,[6],inactive
same,Potency,[7],inactive
N[C@@H](Cc1ccc(O)c(O)c1)C(=O)O,Potency,[1],inactive
same,Potency,[2],inactive
CC(C)(C)C(=O)OCOP(=O)(COCCn1cnc2c(N)ncnc21)OCOC(=O)C(C)(C)C,Potency,[1],18.7 µM (active)
same,Potency,[3],23.5 µM (active)
same,Potency,[4],23.5 µM (active)
same,Potency,[2],11.8 µM (active)
COC(=O)Nc1nc2ccc(Sc3ccccc3)cc2[nH]1,Potency,[1],5.26 µM (active)
same,Potency,[3],3.32 µM (active)
same,Potency,[4],0.935 µM (active)
same,Potency,[2],0.935 µM (active)
Nc1[nH]c(=O)ncc1F,Potency,[3],inactive
same,Potency,[4],inactive
same,Potency,[2],inactive
O=S(=O)(O)CCS,Potency,[1],inactive
same,Potency,[3],inactive
same,Potency,[4],inactive
same,Potency,[2],inactive
CN(C)CCc1c[nH]c2ccc(CS(=O)(=O)N3CCCC3)cc12,Potency,[1],inactive
same,Potency,[2],inactive
CC(C)(Sc1cc(C(C)(C)C)c(O)c(C(C)(C)C)c1)Sc1cc(C(C)(C)C)c(O)c(C(C)(C)C)c1,Potency,[4],inactive
same,Potency,[2],inactive
CCC(=O)O[C@]1(C(=O)SCF)[C@H](C)C[C@H]2[C@@H]3C[C@H](F)C4=CC(=O)C=C[C@]4(C)[C@@]3(F)[C@@H](O)C[C@@]21C,Potency,[1],0.0019 µM (active)
same,Potency,[4],inactive
same,Potency,[2],inactive
